The source made the active and inactive calls. Unless noted, how the calls were made is not given here.

Test [1] can be described thus: anti-His antibody binders, primary screen, artefact control for SMM control protein annotation, biochemical, small-molecule microarray, 635 nm fluorescence (AID 1128).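 Further: score merges feature fluorescence with signal-to-noise for each printed compound spot.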 The following applies: anti-His Alexa647 antibody binding, higher = more signal.
Test [2] relates to Human papillomavirus type 1a E7 protein (residues 1-88). Kind of test: HPV1a E7 small-molecule binders, primary screen, biochemical, small-molecule microarray, residues 1-88, 635 nm (AID 1129). The following applies: small-molecule microarray binding, fluorescence 635 nm; higher = more signal.
The target in test [3] is Focal adhesion kinase 1 (Homo sapiens) (UniProt Q05397). Briefly: small-molecule microarray binders of FAK, primary screen, biochemical, 635/667 nm fluorescence, BSA, DTT (AID 1130).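 Further: composite of spot emission at 667 nm and signal to noise over triplicate slides.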 The following applies: PTK2 binding, 635 nm fluorescence, higher = more signal.
Test [4] relates to Fibrinogen (Alexa647-labelled). Kind of test: fibrinogen binders on compound microarrays, profiling panel, artefact control for SMM control-protein annotation, biochemical, small-molecule microarray, 635/667 nm fluorescence (AID 1131).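 Further: z-score merges 667 nm fluorescence with per-spot signal-to-noise over triplicate slides.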 The note with it: fibrinogen-A647 binding fluorescence, higher = more signal.
The target of test [5] is Follistatin (Homo sapiens) (UniProt P19883). Briefly: follistatin binders on small-molecule microarrays, primary screen, biochemical, small-molecule microarray, 635/667 nm fluorescence (AID 1132). The following applies: FST binding, 635 nm fluorescence, higher = more signal.
Test [6] addresses Fibroblast growth factor 2 (Homo sapiens) (UniProt P09038). Kind of test: FGF2 binders on small-molecule microarrays, primary screen, biochemical, small-molecule microarray, 635/667 nm fluorescence (AID 1133). The note with it: small-molecule microarray binding, FGF2, fluorescence 635/667; higher = more signal.
Test [7] can be described thus: mitochondrial membrane potential change in A549 cells, profiling panel, cell-based, JC-1 fluorescence, basal, 24 h, 100 nL (AID 1138).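 Further: A549 lung adenocarcinoma cells under basal conditions with no added stimulus; test concentration not given here.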 The note with it: higher = more signal.
The subject of test [8] is Lefty1. Kind of test: Lefty1 binders on small-molecule microarrays, primary screen, biochemical, small-molecule microarray, 635/667 nm fluorescence (AID 1139). The note with it: small-molecule microarray binding, fluorescence 635/667; higher = more signal.
Test [9] deals with wheat germ agglutinin (Triticum aestivum), Alexa647-labelled. Briefly: wheat germ agglutinin binders on compound microarrays, profiling panel, artefact control for SMM control-protein annotation, biochemical, small-molecule microarray, 635/667 nm fluorescence (AID 1140).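 Further: score merges 667 nm feature emission with signal to noise over triplicate slides.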 The following applies: WGA-A647 binding, 635 nm fluorescence, higher = more signal.
Test [10] concerns the target Luciferin 4-monooxygenase (Photinus pyralis) (UniProt P08659). Briefly: firefly luciferase enzyme inhibitors, primary screen, biochemical, luminescence, purified enzyme, 2006 set (AID 1141).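 Further: cell-free assay with purified firefly luciferase at 100 ng per well in PBS; test concentration not given here.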 The note with it: SteadyGlo luminescence, 30 min, higher = more signal, called active from +8 up or from −8 down.
For test [11], the system named is Wnt5a (protein binding on small-molecule microarray). Briefly: Wnt5a binders on small-molecule microarray, primary screen, biophysical, 635/667 nm fluorescence (AID 1142).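 Further: fluorescence read at 667 nm with signal to noise per printed feature.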 The following applies: 635 nm fluorescence, higher = more signal.
Test [12] in a line: cell viability in Huh7 cells, primary screen, cytotoxicity control for HCV replication inhibitor project, CellTiter-Glo luminescence, basal, 48 h (AID 1143).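 Further: Huh7 hepatoma cells carrying a hepatitis C replication reporter with no stimulus; test concentration not given here.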 The note with it: Huh7 HCV replicon, higher = more signal, called active from +8 up or from −8 down. Background: Cellular ATP, detected with luciferase, serves as a proxy for viable cell number.
The nature of test [13]: P. aeruginosa biofilm formation inhibitors, primary screen, PAO1 strain, BacTiter-Glo luminescence, LB-PBS (AID 1144). The following applies: 12 h, higher = more signal.
Test [14] in a line: CREB reporter modulators without forskolin, primary screen, cell-based, PC12, CRE-LacZ reporter, unstimulated (AID 1145). The following applies: no forskolin, luminescence, 4.5 h, higher = more signal, called active from +8 up or from −8 down.
The nature of test [15]: CREB reporter modulators under forskolin, primary screen, cell-based, PC12, CRE-LacZ reporter, forskolin-stimulated (AID 1146).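 Further: PC12 cells with 6xCRE LacZ reporter stimulated by forskolin 10 µM; beta-galactosidase reporter signal reflecting CREB driven transcription.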 The following applies: luminescence, 4.5 h, higher = more signal, called active from +8 up or from −8 down.
The target in test [16] is Streptavidin (Streptomyces avidinii) (UniProt P22629). Kind of test: streptavidin binders on small-molecule microarray, primary screen, artefact control for SMM compound annotation, biophysical, 635/667 nm fluorescence (AID 1147).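 Further: signal reflects streptavidin binding to arrayed compounds as a control protein.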 The note with it: streptavidin binding, higher = more signal.
Test [17] in a line: small-molecule binders of probe aInhba, primary screen, biochemical, small-molecule microarray, 635/667 nm fluorescence (AID 1148).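 Further: score merges 667nm spot fluorescence with signal-to-noise for antibody binding to printed compounds.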 The following applies: higher = more signal.
Test [18] concerns the target Torsin-1A (Homo sapiens) (UniProt O14656). Kind of test: torsin A binders from cell lysate, primary screen, small-molecule microarray, wild-type, 635/667 nm (AID 1149). The note with it: COS7 hTOR1A-WT lysate, 635 nm fluorescence, higher = more signal.
Test [19] has the same target. Briefly: small-molecule binders of mutant TOR1A in lysate, primary screen, cell lysate, small-molecule microarray, COS7 lysate, 635/667 nm fluorescence (AID 1150).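 Further: score pools 667 nm emission and signal to noise measuring lysate protein binding.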 The note with it: COS7 hTOR1A mutant lysate, 635 nm fluorescence, higher = more signal.
For test [20], the system named is Sonic hedgehog protein (Shh). Briefly: small-molecule binders of Shh protein, primary screen, biochemical, small-molecule microarray, 635/667 nm fluorescence (AID 1151).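 Further: Shh protein binding to compounds spotted on small-molecule microarray slides; score combines spot fluorescence intensity with signal-to-noise across triplicate slides.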 The following applies: small-molecule microarray binding, 635 nm fluorescence; higher = more signal.

Sequence of Focal adhesion kinase 1 (Homo sapiens) (Q05397 whole entry, looked up): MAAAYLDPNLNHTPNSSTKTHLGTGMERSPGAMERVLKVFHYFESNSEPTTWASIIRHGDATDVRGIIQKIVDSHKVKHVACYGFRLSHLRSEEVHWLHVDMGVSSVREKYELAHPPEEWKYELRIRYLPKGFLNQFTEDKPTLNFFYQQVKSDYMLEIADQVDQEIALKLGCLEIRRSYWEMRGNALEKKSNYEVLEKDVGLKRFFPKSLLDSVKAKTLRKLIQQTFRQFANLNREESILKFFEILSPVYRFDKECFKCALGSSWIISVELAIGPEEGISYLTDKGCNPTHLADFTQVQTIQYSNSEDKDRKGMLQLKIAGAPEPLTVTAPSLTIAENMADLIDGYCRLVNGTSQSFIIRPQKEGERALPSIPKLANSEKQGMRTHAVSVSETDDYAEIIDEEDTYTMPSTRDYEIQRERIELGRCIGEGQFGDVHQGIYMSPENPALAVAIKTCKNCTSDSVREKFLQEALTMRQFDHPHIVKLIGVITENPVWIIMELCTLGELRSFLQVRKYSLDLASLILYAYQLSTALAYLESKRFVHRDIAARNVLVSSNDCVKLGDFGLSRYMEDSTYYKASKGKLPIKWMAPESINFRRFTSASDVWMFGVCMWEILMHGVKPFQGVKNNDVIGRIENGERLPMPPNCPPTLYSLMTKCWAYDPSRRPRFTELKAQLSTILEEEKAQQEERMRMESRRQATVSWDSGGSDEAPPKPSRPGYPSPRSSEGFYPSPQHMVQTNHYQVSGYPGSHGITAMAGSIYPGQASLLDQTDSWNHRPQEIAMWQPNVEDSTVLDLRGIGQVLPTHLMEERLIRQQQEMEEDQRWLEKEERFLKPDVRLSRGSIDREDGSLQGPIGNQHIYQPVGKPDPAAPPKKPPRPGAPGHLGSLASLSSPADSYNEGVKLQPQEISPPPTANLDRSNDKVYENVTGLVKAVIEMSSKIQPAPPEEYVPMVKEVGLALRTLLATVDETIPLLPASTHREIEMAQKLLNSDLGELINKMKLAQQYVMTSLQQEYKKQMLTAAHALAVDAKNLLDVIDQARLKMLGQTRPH
Sequence of Streptavidin (Streptomyces avidinii) (P22629 whole entry, looked up): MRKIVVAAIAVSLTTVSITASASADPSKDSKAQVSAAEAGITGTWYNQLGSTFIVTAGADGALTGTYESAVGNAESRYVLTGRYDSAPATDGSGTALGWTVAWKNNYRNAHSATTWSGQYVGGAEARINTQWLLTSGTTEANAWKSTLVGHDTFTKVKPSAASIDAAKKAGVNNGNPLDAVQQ
Sequence of Follistatin (Homo sapiens) (P19883 whole entry, looked up): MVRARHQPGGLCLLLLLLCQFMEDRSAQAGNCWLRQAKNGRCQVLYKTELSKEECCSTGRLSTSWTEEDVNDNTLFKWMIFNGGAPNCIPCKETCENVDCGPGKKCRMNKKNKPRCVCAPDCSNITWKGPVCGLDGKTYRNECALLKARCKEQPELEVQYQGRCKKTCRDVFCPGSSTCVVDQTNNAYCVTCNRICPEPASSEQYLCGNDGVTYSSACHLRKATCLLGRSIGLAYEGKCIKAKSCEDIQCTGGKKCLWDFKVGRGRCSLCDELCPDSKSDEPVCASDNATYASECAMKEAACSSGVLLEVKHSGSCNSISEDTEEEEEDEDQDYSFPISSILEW
Sequence of Luciferin 4-monooxygenase (Photinus pyralis) (P08659 whole entry, looked up): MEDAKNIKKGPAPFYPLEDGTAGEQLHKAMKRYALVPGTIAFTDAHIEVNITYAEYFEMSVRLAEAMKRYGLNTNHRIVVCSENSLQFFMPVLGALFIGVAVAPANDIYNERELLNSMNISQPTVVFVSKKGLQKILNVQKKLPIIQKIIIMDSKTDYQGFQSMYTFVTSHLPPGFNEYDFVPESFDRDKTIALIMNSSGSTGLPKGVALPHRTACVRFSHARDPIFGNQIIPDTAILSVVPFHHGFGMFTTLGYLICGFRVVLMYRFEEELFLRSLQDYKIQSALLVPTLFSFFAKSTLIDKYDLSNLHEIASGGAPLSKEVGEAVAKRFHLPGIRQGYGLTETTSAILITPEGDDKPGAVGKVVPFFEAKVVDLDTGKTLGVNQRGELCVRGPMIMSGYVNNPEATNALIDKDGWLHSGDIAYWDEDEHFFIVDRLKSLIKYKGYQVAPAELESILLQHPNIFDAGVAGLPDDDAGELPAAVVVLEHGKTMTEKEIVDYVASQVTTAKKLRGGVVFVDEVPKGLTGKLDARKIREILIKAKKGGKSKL
Sequence of Fibroblast growth factor 2 (Homo sapiens) (P09038 whole entry, looked up): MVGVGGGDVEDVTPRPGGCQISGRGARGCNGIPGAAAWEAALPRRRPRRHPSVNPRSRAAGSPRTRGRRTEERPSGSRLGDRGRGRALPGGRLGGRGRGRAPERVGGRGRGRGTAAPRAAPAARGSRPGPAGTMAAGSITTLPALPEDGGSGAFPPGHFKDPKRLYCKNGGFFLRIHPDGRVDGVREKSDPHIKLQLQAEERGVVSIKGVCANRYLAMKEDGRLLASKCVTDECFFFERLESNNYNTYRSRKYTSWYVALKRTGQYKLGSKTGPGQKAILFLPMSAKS
Sequence of Torsin-1A (Homo sapiens) (O14656 whole entry, looked up): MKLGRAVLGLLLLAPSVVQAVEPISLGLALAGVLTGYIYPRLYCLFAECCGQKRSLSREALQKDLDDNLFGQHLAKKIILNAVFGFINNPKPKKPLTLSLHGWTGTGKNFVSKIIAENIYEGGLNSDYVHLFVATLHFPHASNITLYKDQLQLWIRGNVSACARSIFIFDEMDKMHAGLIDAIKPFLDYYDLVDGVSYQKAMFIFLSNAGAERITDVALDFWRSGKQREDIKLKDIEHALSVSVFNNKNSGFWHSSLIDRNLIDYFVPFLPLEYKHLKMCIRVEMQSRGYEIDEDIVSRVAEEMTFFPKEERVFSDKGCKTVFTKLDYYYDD

Take `CCCN1C(=O)[C@@]2(Cc3ccccc3)N=C(c3ccc(OCCCO)cc3)O[C@H]2c2ccccc21`: the composite z-score in [1] came to 0.856; in test [2] it was 1.08; in test [3] it was 0.86; in test [4], 0.753; in [5] it was 1.42; in test [6], 1.73. The composite z-score is 0.757 in test [8]; 0.445 in test [9]; 0.421 in [11]; -0.0407 in test [16]; 0.215 in test [17]; 1.06 in test [18]. For the same compound, the values for the composite z-score in test [19] and in test [20] were 0.884 and 1.72, respectively. Moreover, the z-score in test [7] was 0.686; in test [10], -4.05 (inactive); in [12] it was -5.03 (inactive); in test [13], -0.657 (inactive); in test [14], 1.61 (inactive); in test [15], -0.979 (inactive).
Take `CC(C)CNC(=O)[C@@]1(c2ccc([N+](=O)[O-])cc2)CC(=O)N(C(C)C)[C@@H]1c1ccc(CO)cc1`: the composite z-score is 0.217 in test [1]; -0.467 in test [2]; -0.362 in [3]; -1.2 in [4]; 0.272 in [5]; -1.25 in [6]. For the same compound, the composite z-score in test [8] is -0.455; in [9], 0.486; in test [11], -0.618; in test [16] it was -1.19; in [17] it was -0.233; in test [18], -0.486. The figures for the composite z-score in test [19] and in [20] were -1.29 and 0.225, respectively. The z-score in [7] was -0.0836; in test [10], 1.18 (inactive); in test [12] it was -4.3 (inactive); in [13], -1.28 (inactive); in [14], -1.06 (inactive); in test [15] it was 0.107 (inactive).
As to `COC(=O)C(CC#Cc1ccc2c(c1)[C@]1(C(=O)N2)[C@H](c2ccccc2OCCO)N2[C@H](c3ccccc3)[C@H](c3ccccc3)OC(=O)[C@H]2[C@@H]1C(=O)Nc1nc2ccccc2s1)C(=O)OC`, the composite z-score in [1] is 0.35; in test [2] it was 1.21; in [3], 0.607; in [4], 0.97; in test [5], 1.11; in [6], 0.622. Besides, the composite z-score in [8] came out at 0.9; in test [9], 1.29; in test [11], 0.384; in [16], 0.762; in test [17], 0.0633; in [18], 0.283. The composite z-score amounted to 0.24 in [19] and 1.46 in test [20]. Moreover, the z-score in test [7] is -2.12; in [10], -1.21 (inactive); in test [12] it was -2.07 (inactive); in test [13], -0.827 (inactive); in test [14] it was 1.21 (inactive); in test [15], 1.53 (inactive).
As to `COc1cc2c(cc1OC)CN(C(=O)[C@@H]1[C@H]3C(=O)O[C@H](c4ccccc4)[C@H](c4ccccc4)N3[C@H](c3ccc(OCCO)cc3)[C@@]13C(=O)Nc1ccc(C#CCCO)cc13)CC2`, the composite z-score was determined as 1.23 in test [1]; 1.23 in test [2]; 0.237 in test [3]; 0.956 in test [4]; 1.36 in [5]; 0.999 in [6]. Moreover, the composite z-score is 1.08 in test [8]; 1.27 in test [9]; 0.452 in [11]; 1.64 in [16]; -0.0812 in test [17]; 0.431 in [18]. Also, the composite z-score in [19] came out at 0.755; in test [20], 1.25. Moreover, the z-score was -1.37 in test [7]; -0.418 (inactive) in [10]; -4.91 (inactive) in test [12]; -1.07 (inactive) in test [13]; -0.465 (inactive) in [14]; 0.0283 (inactive) in test [15].
Turning to `Cc1ccc(S[C@]2(C(=O)NCC(C)C)CC(=O)N(C3CCCCC3)[C@@H]2c2ccc(CO)cc2I)cc1`, the composite z-score is 0.464 in test [1]; 1.17 in test [2]; 0.558 in test [3]; 0.166 in test [4]; 0.0905 in [5]; -0.284 in test [6]. Moreover, the composite z-score in test [8] is 0.0839; in test [9], 0.752; in [11], 0.249; in test [16], 0.411; in test [17], -0.0259; in test [18] it was 0.314. Moreover, the composite z-score stood at 0.289 in test [19] and 0.104 in test [20]. The z-score in test [7] is 1.28; in [10], 1.22 (inactive); in test [12] it was -4.87 (inactive); in test [13], -0.88 (inactive); in [14], -0.619 (inactive); in test [15], 0.413 (inactive).

The values are drawn from PubChem BioAssay.
